Consider 40 compounds from PubChem BioAssay (Tox21).

Inconclusive results are not listed. Where a call stands in place of a potency, no number is given. Calls of active or inactive are those of the source. Calls follow the shape of the dose curve; as a rule, active = well fitted curve in the direction sought with a large enough effect in the repeat runs; inconclusive = weak or mixed curves; inactive = no such curve, though single readings can be large; an effect the other way counts as inactive or inconclusive.
Also: nearly all actives have a fitted effect of over 40% in size.

The first assay has as its target Nuclear receptor subfamily 1 group I member 2 (Homo sapiens) (UniProt O75469). Description: CYP3A4 induction through human pregnane X receptor (PXR) by small molecules, qHTS assay (AID 1346984). As to conditions: DPX-2 HepG2 PXR, CYP3A4-luciferin luminescence, 24 h; series mostly up to 46.1 µM. A digest of the protocol:
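Read-out is luminescence after One-Glo addition, following a 3 hr, 37C incubation with Luciferin-IPA CYP3A4 substrate (3uM final). Before that, compounds were on DPX-2 cells (HepG2 co-transfected with PXR element plus CYP3A4-promoter luciferase) for 24 hr at 37C.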
For orientation: In qHTS, concentration-response curves come from the screen itself.
With `CS(=O)(=O)c1ccc([C@@H](O)[C@@H](COC(=O)CN)NC(=O)C(Cl)Cl)cc1`, the Potency entry is “inactive”.

For the compound `CC(C)(COP(=O)(O)OP(=O)(O)OC[C@H]1O[C@@H](n2cnc3c(N)ncnc32)[C@H](O)[C@@H]1OP(=O)(O)O)C(O)C(=O)NCCC(=O)NCCS` (some centres not stated), the Potency result is “inactive”.

Take `COc1ccc([C@@H]2CC(=O)c3c(O)cc(O[C@@H]4O[C@H](CO[C@@H]5O[C@@H](C)[C@H](O)[C@@H](O)[C@H]5O)[C@@H](O)[C@H](O)[C@H]4O)cc3O2)cc1O`: the Potency entry was “inactive”.

Consider `CC(=NCc1ccccc1)c1ccccc1O`, for which the Potency entry is “inactive”.

Consider `Cc1c(O)c(=O)ccn1C`, for which the Potency entry was “inactive”.

As to `CNCC(=O)N[C@@H](CCCN=C(N)N)C(=O)N[C@H](C(=O)N[C@@H](Cc1ccc(O)cc1)C(=O)N[C@H](C(=O)N[C@@H](Cc1cnc[nH]1)C(=O)N1CCC[C@H]1C(=O)N[C@@H](C)C(=O)O)C(C)C)C(C)C`, the Potency result is “inactive”.

As for `CC[N+](CC)(CC)CCC(O)(c1ccccc1)C1CCCCC1` (configuration not stated), the Potency result is “inactive”.

With `CC[C@H]1OC(=O)C[C@@H](O)[C@H](C)[C@@H](O[C@@H]2O[C@H](C)[C@@H](O)[C@H](N(C)C)[C@H]2O)[C@@H](CCN2C[C@H](C)C[C@H](C)C2)C[C@@H](C)C(=O)/C=C/C(C)=C/[C@@H]1CO[C@@H]1O[C@H](C)[C@@H](O)[C@@H](OC)[C@H]1OC`, the Potency result is “inactive”.

For `N=C(N)n1cccn1`, the Potency result was “inactive”.

On to `CCC(=O)OC(OP(=O)(CCCCc1ccccc1)CC(=O)N1C[C@H](C2CCCCC2)C[C@H]1C(=O)O)C(C)C` (some centres not stated), for which the Potency entry was “inactive”.

With `O=C1C2CC3CC1CC(O)(C3)C2`, the Potency entry was “inactive”.

For `FC(F)(F)COCC(F)(F)F`, the Potency entry is “inactive”.

Regarding `Nc1nc(NC2CC2)c2ncn([C@@H]3C=C[C@@H](CO)C3)c2n1`, the Potency entry was “inactive”.

For the compound `NC(=O)c1cc[n+](CC2=C(C(=O)O)N3C(=O)[C@@H](NC(=O)C(c4ccccc4)S(=O)(=O)[O-])[C@H]3SC2)cc1` (some centres not stated), the Potency entry was “inactive”.

Consider `NCC(O)CC(=O)O` (configuration not stated), for which the Potency entry is “inactive”.

As to `NCC[C@H](O)C(=O)N[C@@H]1C[C@H](N)[C@@H](O[C@H]2O[C@H](CN)CC[C@H]2N)[C@H](O)[C@H]1O[C@H]1O[C@H](CO)[C@@H](O)[C@H](N)[C@H]1O`, the Potency entry is “inactive”.

For the compound `COC(=O)C(CN)c1c[nH]c2ccc(OC)cc12` (configuration not stated), the Potency entry is “inactive”.

As for `O=C1c2c(O)cccc2[C@H]([C@@H]2O[C@H](CO)[C@@H](O)[C@H](O)[C@H]2O)c2cc(CO)cc(O)c21`, the Potency result is “inactive”.

With `Cc1cc(=O)c(C(=O)N[C@@H](C(=O)N[C@@H]2C(=O)N3C(C(=O)O)=C(CSc4nnnn4C)CS[C@H]23)c2ccc(O)cc2)c[nH]1`, the Potency entry was “inactive”.

`O=C1c2ccccc2CN2C(=O)c3ccccc3CN12`: the Potency entry is “inactive”.

For `C[C@@H]1O[C@@H](OC[C@H]2O[C@@H](Oc3c(-c4ccc(OCCO)c(OCCO)c4)oc4cc(OCCO)cc(O)c4c3=O)[C@H](O)[C@@H](O)[C@@H]2O)[C@H](O)[C@H](O)[C@H]1O`, the Potency result is “inactive”.

As for `CN[C@@H]1[C@@H](O[C@H]2O[C@H](CO)[C@@H](N)[C@H](O)[C@H]2O)O[C@H]2C[C@@H](N)[C@@H](O[C@H]3[C@H](O)[C@@H](O)[C@H](N)C[C@@H]3N)O[C@@H]2[C@@H]1O`, the Potency result is “inactive”.

The next assay has the same target. Description: Human pregnane X receptor (PXR) activation by small molecules, qHTS assay (AID 1346985). Also: potency is read from the fitted curve at half-maximal effect. As to conditions: DPX-2 HepG2 CYP3A4-luciferase, 24 h; series mostly up to 38.3 µM. A digest of the protocol:
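DPX-2 cells (HepG2 co-transfected with a PXR response element and a CYP3A4-promoter luciferase construct) were seeded at 2,000 per well, rested 5 hr at 37C, then exposed to DMSO-dissolved compounds for 24 hr. Activation was read as luciferase luminescence.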
For `CCCCCCCCCC(=O)NO`, the Potency entry was “inactive”.

With `CCCCCCCCCCCCCCCC(=O)OC[C@H](COP(=O)([O-])OCC[N+](C)(C)C)OC(=O)CCCCCCCCCCCCCCC`, the Potency result is “inactive”.

With `CO/N=C(\C(=O)N[C@@H]1C(=O)N2C(C(=O)[O-])=C(C[n+]3ccc(N)n3CCO)CS[C@H]12)c1csc(N)n1`, the Potency result is “inactive”.

For the compound `CC(C)CCC[C@@H](C)[C@H]1CC[C@H]2[C@@H]3CC=C4C[C@@H](O)CC[C@]4(C)[C@H]3CC[C@]12C`, the Potency entry was “inactive”.

For the compound `CC[C@@H](C)[C@H](N)C(=O)O`, the Potency result was “inactive”.

As to `CC12CCC(C1)C(C)(C)C2=O` (configuration not stated), the Potency result is “inactive”.

For the compound `C[Se]CC[C@H](N)C(=O)O`, the Potency entry is “inactive”.

On to `C[C@@H]1C(=O)NC2=Nc3cccc(Cl)c3CN21`, for which the Potency entry is “inactive”.

`CCOc1ccc(S(=O)(=O)O)c2cccnc12`: the Potency result is “inactive”.

For the compound `COc1ccc(/C=C/C(=O)O)cc1`, the Potency entry is “inactive”.

Turning to `Cc1cn([C@H]2C[C@H](O)[C@@H](CO)O2)c(=O)[nH]c1=O`, the Potency result was “inactive”.

Consider `CN=C(N)NCCC[C@H](N)C(=O)O`, for which the Potency entry is “inactive”.

Take `C/C=C/C1=C(C(=O)O)N2C(=O)[C@@H](NC(=O)[C@H](N)c3ccc(O)cc3)[C@H]2SC1`: the Potency entry is “inactive”.

Take `O=C(O)/C=C/C(=O)Nc1ccc(S(=O)(=O)Nc2nccs2)cc1`: the Potency result is “inactive”.

With `CC(=O)Nc1ccc(OC(C)=O)cc1`, the Potency entry is “inactive”.

In the case of `NC(=O)C1c2ccccc2CCc2ccccc21`, the Potency result was “inactive”.

As for `CC12CCC(C[N+](C)(CCC[N+](C)(C)C)C1)C2(C)C` (configuration not stated), the Potency entry is “inactive”.

Turning to `CCC1OC(=O)C[C@@H](O)[C@H](C)[C@@H](O[C@@H]2O[C@H](C)C[C@H](N(C)C)[C@H]2O)[C@@H](CC=O)C[C@@H](C)C(=O)/C=C/[C@]2(C)OC2C1C` (some centres not stated), the Potency entry was “inactive”.

As for `CS(=O)(=O)c1ccc([C@@H](O)[C@@H](COC(=O)CN)NC(=O)C(Cl)Cl)cc1`, the Potency entry is “inactive”.

For `CC(C)(COP(=O)(O)OP(=O)(O)OC[C@H]1O[C@@H](n2cnc3c(N)ncnc32)[C@H](O)[C@@H]1OP(=O)(O)O)C(O)C(=O)NCCC(=O)NCCS` (some centres not stated), the Potency result is “inactive”.

In the case of `COc1ccc([C@@H]2CC(=O)c3c(O)cc(O[C@@H]4O[C@H](CO[C@@H]5O[C@@H](C)[C@H](O)[C@@H](O)[C@H]5O)[C@@H](O)[C@H](O)[C@H]4O)cc3O2)cc1O`, the Potency entry is “inactive”.

For the compound `CC(=NCc1ccccc1)c1ccccc1O`, the Potency entry is “inactive”.

With `Cc1c(O)c(=O)ccn1C`, the Potency entry is “inactive”.

With `CNCC(=O)N[C@@H](CCCN=C(N)N)C(=O)N[C@H](C(=O)N[C@@H](Cc1ccc(O)cc1)C(=O)N[C@H](C(=O)N[C@@H](Cc1cnc[nH]1)C(=O)N1CCC[C@H]1C(=O)N[C@@H](C)C(=O)O)C(C)C)C(C)C`, the Potency result is “inactive”.

As for `CC[N+](CC)(CC)CCC(O)(c1ccccc1)C1CCCCC1` (configuration not stated), the Potency entry was “inactive”.

Turning to `CC[C@H]1OC(=O)C[C@@H](O)[C@H](C)[C@@H](O[C@@H]2O[C@H](C)[C@@H](O)[C@H](N(C)C)[C@H]2O)[C@@H](CCN2C[C@H](C)C[C@H](C)C2)C[C@@H](C)C(=O)/C=C/C(C)=C/[C@@H]1CO[C@@H]1O[C@H](C)[C@@H](O)[C@@H](OC)[C@H]1OC`, the Potency result was “inactive”.

With `N=C(N)n1cccn1`, the Potency result is “inactive”.

With `CCC(=O)OC(OP(=O)(CCCCc1ccccc1)CC(=O)N1C[C@H](C2CCCCC2)C[C@H]1C(=O)O)C(C)C` (some centres not stated), the Potency entry is “inactive”.

As for `O=C1C2CC3CC1CC(O)(C3)C2`, the Potency entry is “inactive”.

For `FC(F)(F)COCC(F)(F)F`, the Potency entry is “inactive”.

With `Nc1nc(NC2CC2)c2ncn([C@@H]3C=C[C@@H](CO)C3)c2n1`, the Potency was 7.08 µM (active).

For `NC(=O)c1cc[n+](CC2=C(C(=O)O)N3C(=O)[C@@H](NC(=O)C(c4ccccc4)S(=O)(=O)[O-])[C@H]3SC2)cc1` (some centres not stated), the Potency entry was “inactive”.

Turning to `NCC(O)CC(=O)O` (configuration not stated), the Potency entry was “inactive”.

`NCC[C@H](O)C(=O)N[C@@H]1C[C@H](N)[C@@H](O[C@H]2O[C@H](CN)CC[C@H]2N)[C@H](O)[C@H]1O[C@H]1O[C@H](CO)[C@@H](O)[C@H](N)[C@H]1O`: the Potency result was “inactive”.

As to `COC(=O)C(CN)c1c[nH]c2ccc(OC)cc12` (configuration not stated), the Potency entry was “inactive”.

For `O=C1c2c(O)cccc2[C@H]([C@@H]2O[C@H](CO)[C@@H](O)[C@H](O)[C@H]2O)c2cc(CO)cc(O)c21`, the Potency entry was “inactive”.

As to `Cc1cc(=O)c(C(=O)N[C@@H](C(=O)N[C@@H]2C(=O)N3C(C(=O)O)=C(CSc4nnnn4C)CS[C@H]23)c2ccc(O)cc2)c[nH]1`, the Potency result was “inactive”.

Take `O=C1c2ccccc2CN2C(=O)c3ccccc3CN12`: the Potency result was “inactive”.

Turning to `C[C@@H]1O[C@@H](OC[C@H]2O[C@@H](Oc3c(-c4ccc(OCCO)c(OCCO)c4)oc4cc(OCCO)cc(O)c4c3=O)[C@H](O)[C@@H](O)[C@@H]2O)[C@H](O)[C@H](O)[C@H]1O`, the Potency entry was “inactive”.

Turning to `CN[C@@H]1[C@@H](O[C@H]2O[C@H](CO)[C@@H](N)[C@H](O)[C@H]2O)O[C@H]2C[C@@H](N)[C@@H](O[C@H]3[C@H](O)[C@@H](O)[C@H](N)C[C@@H]3N)O[C@@H]2[C@@H]1O`, the Potency entry was “inactive”.
